The full list was thinned out, with hits kept by preference.
STK33 inh: blocks human STK33 kinase activity; Q9BYT3; ADP-Glo luminescence, MBP substrate; inhibition, % at 12.5 µM; 27,000 compounds, 0.44% hits; AID 2322; in the data active = inhibition above about 20%
Target sequence (Q9BYT3 whole entry, looked up): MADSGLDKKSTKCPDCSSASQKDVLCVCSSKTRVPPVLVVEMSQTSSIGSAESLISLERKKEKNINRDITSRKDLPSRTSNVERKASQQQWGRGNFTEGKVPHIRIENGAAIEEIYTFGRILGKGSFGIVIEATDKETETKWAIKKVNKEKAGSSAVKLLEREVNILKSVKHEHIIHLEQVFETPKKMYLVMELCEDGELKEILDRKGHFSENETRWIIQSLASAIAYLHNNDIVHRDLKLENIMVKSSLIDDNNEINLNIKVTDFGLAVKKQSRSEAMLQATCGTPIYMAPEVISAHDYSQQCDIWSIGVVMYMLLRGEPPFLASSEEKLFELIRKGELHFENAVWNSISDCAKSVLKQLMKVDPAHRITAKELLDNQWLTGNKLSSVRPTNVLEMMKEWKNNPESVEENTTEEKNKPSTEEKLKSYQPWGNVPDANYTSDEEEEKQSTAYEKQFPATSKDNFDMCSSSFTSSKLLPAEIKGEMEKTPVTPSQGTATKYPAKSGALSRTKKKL
PD-1 reverse act: reversal of PD-1 mediated T-cell inhibition; primary human CD4 T cells, PD-L1 beads, CellTiter-Glo 96 h; activation, % (concentration not given with the values); 29,000 tested, under 10 active; call rule not given here;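 note: 0% = median vehicle wells and 100% = positive control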
NOMO-1 viab: STK33 inhibitor candidate reducing NOMO-1 cell viability. NOMO-1 AML viability, CellTiter-Glo luminescence, 72 h. inhibition, % (no concentration beside the values). 37,000 compounds, 7.5% hits. AID 2330; in the data active = inhibition above about 80%
* = called active by the depositor; nt = not tested or not shown.

SMILES	STK33 inh	PD-1 reverse act	NOMO-1 viab
C[C@H]1CN([C@@H](C)CO)C(=O)c2cc(NC(=O)c3ccncc3)ccc2O[C@@H]1CN(C)Cc1ccc(C(=O)Nc2ccccc2N)cc1	nt	0	-3
CN(C)/C=C/C(=O)c1sc(SCc2ccc(Cl)cc2)c2c1CC(C)(C)CC2=O	nt	-1	113*
C[C@H](CO)N1C[C@H](C)[C@H](CN(C)S(=O)(=O)c2ccccc2)Oc2c(NS(=O)(=O)c3ccccc3)cccc2C1=O	nt	2	1
c1ccc2[nH]c(-c3nc4ccccc4s3)nc2c1	nt	-3	127*
C[C@H]1CN([C@@H](C)CO)C(=O)c2cc(NS(=O)(=O)c3ccccc3)ccc2O[C@@H]1CN(C)Cc1ccccc1	nt	nt	4
Cc1c(C2CCN(CCc3ccccc3)CC2)noc1-c1ccc(Cl)cc1	3	nt	93*
C/C(CCc1oc2ccccc2c1-c1ccc(C)o1)=N\O	nt	-1	108*
C[C@@H]1CN([C@@H](C)CO)C(=O)c2cc(NC(=O)Nc3ccc(C(F)(F)F)cc3)ccc2O[C@H]1CN(C)S(=O)(=O)c1cccs1	nt	nt	93*
Cc1[nH]c2ccccc2c1C(O)c1cccnc1 (stereo not given)	nt	-12	33
C[C@@H]1CN([C@H](C)CO)C(=O)c2cc(NC(=O)Nc3ccc(C(F)(F)F)cc3)ccc2O[C@H]1CN(C)C(=O)Nc1ccc(F)cc1	nt	-2	35
C[C@H](CO)N1C[C@H](C)[C@@H](CN(C)Cc2ccc(C(F)(F)F)cc2)Oc2ccc(NS(=O)(=O)c3ccc(Cl)cc3)cc2C1=O	-2	-6	68
NC(=O)c1c(NC(=O)COc2ccc(Cl)cc2Cl)sc2c1CCCC2	1	nt	25
Cc1cc(C(=O)Nc2cccc3c2O[C@H](CN(C)Cc2ccc(Cl)c(Cl)c2)[C@H](C)CN([C@@H](C)CO)C3=O)n(C)n1	nt	-3	11
C[C@@H]1CN([C@@H](C)CO)C(=O)c2cc(NC(=O)NC3CCCCC3)ccc2O[C@@H]1CN(C)Cc1ccc(Cl)c(Cl)c1	0	-1	22
O=C(Nc1ccccc1[N+](=O)[O-])c1cc(S(=O)(=O)Nc2ccccc2)c(Cl)cc1Cl	-1	-1	-5
C[C@H]1CN([C@@H](C)CO)C(=O)c2cccc(NC(=O)Nc3ccccc3)c2O[C@@H]1CN(C)Cc1ccc(C(F)(F)F)cc1	nt	2	104*
C[C@@H]1CN([C@H](C)CO)C(=O)c2cccc(NC(=O)C3CCCCC3)c2O[C@@H]1CN(C)S(=O)(=O)c1ccc(F)cc1	nt	1	5
Cc1noc(C)c1S(=O)(=O)Nc1ccc2c(c1)CC(=O)N([C@@H](C)CO)C[C@H](C)[C@H](CN(C)Cc1ccc(C(F)(F)F)cc1)O2	-6	-3	83*
COc1ccc(NC(=O)CN(c2ccc(Br)c(C)c2)S(C)(=O)=O)cc1OC	7	1	-7
C[C@H](CO)N1C[C@H](C)[C@@H](CN(C)Cc2ccc(Oc3ccccc3)cc2)Oc2c(NC(=O)c3ccc(-c4nccs4)cc3)cccc2C1=O	nt	-2	112*
C[C@H]1CN([C@@H](C)CO)C(=O)Cc2cc(NC(=O)NC3CCCCC3)ccc2O[C@H]1CN(C)Cc1ccc(-c2ccccc2)cc1	6	-8	114*
COc1ccc(C(=O)CC2(O)C(=O)Nc3ccc(Cl)cc32)cc1OC (stereo not given)	0	-1	25
CNC[C@H]1OCCCC[C@@H](C)Oc2ccc(NC(=O)CCCN(C)C)cc2C(=O)N([C@H](C)CO)C[C@@H]1C	-1	0	10
C[C@H]1CN([C@@H](C)CO)C(=O)c2cc(NC(=O)CCCN(C)C)ccc2O[C@@H]1CN(C)S(=O)(=O)c1cccs1	nt	-1	11
C[C@@H]1CN([C@@H](C)CO)C(=O)c2cccc(NC(=O)C3CC3)c2O[C@@H]1CN(C)Cc1ccc2c(c1)OCO2	nt	-2	26
SMILES	STK33 inh	PD-1 reverse act	NOMO-1 viab
CCC(C)CC(C)/C=C\C1OC2=C(C(=O)OC2(C)O)C(O)C1O (stereo not given)	-3	-8	108*
C[C@H]1CN([C@@H](C)CO)C(=O)c2cc(NS(=O)(=O)c3ccc(F)cc3)ccc2O[C@H]1CN(C)Cc1ccc(Cl)c(Cl)c1	nt	1	11
CCN(CC)C(=S)SSC(=S)N(CC)CC	-4	-52	141*
COc1ccc(NC(=O)N(C)C[C@@H]2Oc3c(NC(=O)Nc4ccc(C(F)(F)F)cc4)cccc3C(=O)N([C@@H](C)CO)C[C@H]2C)cc1	nt	-3	93*
Cc1cccc(NC(c2ccc(C)s2)c2ccc3ccc(C)nc3c2O)n1 (stereo not given)	1	nt	nt
C[C@H]1CN([C@@H](C)CO)C(=O)Cc2cc(NC(=O)Nc3ccc(C(F)(F)F)cc3)ccc2O[C@@H]1CN(C)C(=O)Nc1ccc(C(F)(F)F)cc1	2	3	12
CC(C)(O)CC[C@@H](O)[C@](C)(O)C1CC[C@@]2(O)C3=CC(=O)C4C[C@@H](O)[C@@H](O)C[C@]4(C)C3CC[C@]12C (stereo not given in full)	-1	nt	-1
C[C@H](CO)N1C[C@H](C)[C@@H](CN(C)Cc2ccc(C(=O)Nc3ccccc3N)cc2)Oc2c(cccc2N(C)C)C1=O	nt	1	44
COc1ccc(CN(C)C[C@H]2Oc3c(NC(=O)Nc4ccc(OC)cc4)cccc3C(=O)N([C@@H](C)CO)C[C@@H]2C)cc1	nt	nt	45
COc1ccc(CN(C)C[C@H]2OCc3cnnn3CCCC(=O)N([C@@H](C)CO)C[C@H]2C)cc1	-4	nt	nt
C[C@H](CO)N1C[C@H](C)[C@H](CN(C)CC2CCCCC2)Oc2ccc(NC(=O)NC3CCCCC3)cc2CC1=O	1	1	43
C[C@H](CO)N1C[C@H](C)[C@H](CN(C)Cc2ccc(C(F)(F)F)cc2)Oc2ccc(NS(=O)(=O)c3ccc(F)cc3)cc2C1=O	4	0	1
Cc1cc(C(=O)Nc2cccc3c2O[C@@H](CN(C)Cc2ccc(Oc4ccccc4)cc2)[C@H](C)CN([C@H](C)CO)C3=O)n(C)n1	nt	-3	89*
C[C@H](CO)N1C[C@H](C)[C@H](CN(C)Cc2ccc(Oc3ccccc3)cc2)Oc2ccc(NC(=O)CCC(F)(F)F)cc2C1=O	nt	-3	114*
CC(CCC(=O)Nc1ccccc1Cl)C(=O)O (stereo not given)	-3	nt	-2
C[C@@H]1CN([C@@H](C)CO)C(=O)c2cccc(N(C)C)c2O[C@H]1CN(C)Cc1ccc(Cl)c(Cl)c1	nt	nt	97*
COc1ccc(CN2C(=O)C(O)(CC(=O)c3ccc(Cl)cc3)c3ccccc32)cc1OC (stereo not given)	-4	1	112*
COc1cccc(-c2nc(SCC(=O)Nc3cccc(C(F)(F)F)c3)[nH]c(=O)c2C#N)c1	-8	0	-7
C[C@H](CO)N1C[C@H](C)[C@H](CN(C)Cc2ccccc2)Oc2ccc(NS(=O)(=O)c3cccs3)cc2CC1=O	-4	nt	4
C[C@H]1CN([C@@H](C)CO)C(=O)c2cc(NC(=O)Nc3ccc(F)cc3)ccc2O[C@@H]1CN(C)S(=O)(=O)c1cccs1	5	-2	25
COC(=O)C1=C(C)NC2=C(C(=O)c3ccccc32)C1c1ccc(OCc2cccc([N+](=O)[O-])c2)c(Br)c1 (stereo not given)	1	nt	nt

Source: PubChem
